Assay outcomes (PubChem BioAssay)
Shown are actives, neighbours in structure and some others; about 2.8% of the full set was active somewhere.
Mito fusion yeast: inhibitors of mitochondrial division or activators of mitochondrial fusion; Potency, µM (top dose mostly 46.1 µM), for the others: at the top dose growth rescue (activation), actives largely listed as activators; S. cerevisiae fusion-defective mutant growth rescue, CellTiterGlo 48 h; 320,000 tested, 0.23% active; AID 485298; also: % of control where 0% means no effect; nearly all actives have a fitted effect of over 45% in size
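Yeast fusion mutant, YPEG (non-fermentable carbon), compound, 48 h at 37C non-permissive; CellTiterGlo added, 10 min RT, luminescence read. Rescued growth = division inhibition.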
GLP1R ag: GLP-1 receptor (human) agonism; P43220; HEK293 GLP-1R CRE-luciferase, luminescence, 4-6 h; cells express a hypersensitive GLP-1R form; Potency, µM (titrated, usually from 45.6 µM), for the others: at the highest dose activation, actives largely listed as activators; 380,000 tested, 0.007% active; AID 624172; also: % of control where 0% means no effect
Target sequence (P43220 whole entry, looked up): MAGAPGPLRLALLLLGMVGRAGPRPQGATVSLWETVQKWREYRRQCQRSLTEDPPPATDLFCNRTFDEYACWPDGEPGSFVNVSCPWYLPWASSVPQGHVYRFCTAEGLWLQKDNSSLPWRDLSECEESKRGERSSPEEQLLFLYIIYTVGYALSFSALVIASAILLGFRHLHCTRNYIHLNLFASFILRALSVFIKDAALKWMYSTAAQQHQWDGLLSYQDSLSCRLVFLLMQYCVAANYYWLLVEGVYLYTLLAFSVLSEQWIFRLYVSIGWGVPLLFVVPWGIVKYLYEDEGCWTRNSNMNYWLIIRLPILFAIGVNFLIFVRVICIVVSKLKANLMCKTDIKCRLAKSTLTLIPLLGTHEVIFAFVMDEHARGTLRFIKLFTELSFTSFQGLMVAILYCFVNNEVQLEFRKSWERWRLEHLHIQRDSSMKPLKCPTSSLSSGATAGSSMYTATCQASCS
BRCA1 expr up: BRCA1 expression activation; 380,000 tested, 1.1% active; MCF7-BRCA1-FFLuc reporter, luminescence, 48 h; response scale: scaled: vehicle 0%, 10 µM genistein 100%; Potency, µM (titrated, usually from 46.1 µM), without a hit: at the top dose activation, most hits filed as activators; also: nearly all actives have a fitted effect of over 80% in size
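Quantitative HTS in MCF7 cells stably reporting BRCA1 expression via firefly luciferase. Compound treatment lasts 48 h at 37 °C in phenol-red free MEM. Activation is expressed relative to genistein at 10 microM and DMSO.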
HEK293 tox: cytotoxicity counter-screen for GLP-1 receptor inverse agonists; 410,000 tested, 0.13% active; HEK293 cAMP-luciferase reporter cells, luminescence, 24 h; Potency, µM (titrated, usually from 38.3 µM), inactives show at the highest dose activity change, negative = inhibition, most hits filed as inhibitors;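 also: loss of luciferase light is scored as toxicity; % is scaled to controls: 0 for no effect and ±100 for the full control effect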
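Luminescence readout: signal drop marks cytotoxicity. Plated cells grew 12 h at 37 °C, 5% CO2, received 23 nL compound for 24 h, then got luciferase reagent, read after 12 min at RT.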
GLP-1R inv ag: GLP-1 receptor (human) inverse agonism; HEK293 GLP-1R CRE-luciferase, luminescence, 24 h; GLP-1R form is constitutively active; P43220; Potency, µM (titrated, usually from 38.3 µM), for inactives: at the top dose activity change, negative = inhibition, hits mostly inhibitors; 410,000 tested, 1.6% active; AID 624417; also: % is scaled to controls: 0 for no effect and ±100 for the full control effect; nearly all actives have a fitted effect of over 55% in size
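Luminescence readout: a drop in cAMP-driven luciferase signal flags inverse agonism at a constitutively active GLP-1R stably expressed in HEK293. Compound exposure lasted 24 hr at 37 deg C, 5% CO2.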
Active calls of the source: *; ? = inconclusive; / = not tested or not shown; [ ] = remark or other dose. Calls follow the shape of the dose curve; as a rule, active = well fitted curve in the direction sought with a large enough effect; inconclusive = small, poorly fitted or top-dose-only effect, or another doubt; inactive = no such curve, though single readings can be large; an effect the other way counts as inactive or inconclusive. Potency is read from the fitted curve at half-maximal effect.

SMILES	Mito fusion yeast	GLP1R ag	BRCA1 expr up	HEK293 tox	GLP-1R inv ag
Cc1c(NC(=O)c2ccc(-c3ccccc3)cc2)cccc1C(=O)O	-11%	-4%	?	0%	3.2µM*
CCn1c2ccccc2c2cc(CNCc3ccc(OC)cc3OC)ccc21	-24%	1%	-85%	?	7.9µM*
COc1ccc(C(=O)CSc2nnc3ccccn23)cc1OC	-2%[9.22 µM]	-6%	30%	-5%	51%
CCC(=O)c1ccc(OCC(O)CN(CCc2ccccc2)Cc2ccccc2)cc1 (centres undefined)	9%	5%	-72%	-21%	8.9µM*
NC(=S)N=Nc1c(O)n(CCCl)c2ccccc12	-4%	23%	-25%	?	2.8µM*
Cc1ccccc1-c1cc(C(=O)NCc2ccc(OC(F)(F)F)cc2)n(CC2CC(c3cccnc3)=NO2)n1 (centres undefined)	/	2%	0%	0%	22µM*
CCOC(=O)c1oc2ccc(/C=N/O)c(Cl)c2c1C	28%	22%	7.1µM*	14%	108%
Cc1cccc(NC(=S)NC(=O)c2ccc(Br)o2)c1C	1%	12%	51%	-15%	-25%
Cc1cc(Nc2ncc(Cl)cc2Cl)n(-c2ccccc2C)n1	22µM*	19%	-23%	81%	?
O=C(c1cc2cccc([N+](=O)[O-])c2oc1=O)N1CCOCC1	-4%	0%	-6%	-23%	12%
Fc1cccc(CSc2nc3ccncc3[nH]2)c1	12%	2%	?	3%	11%
OC(COc1ccc(CNCCc2ccc(C(F)(F)F)cc2)cc1)CN1CCCCC1 (centres undefined)	-17%	-1%	-94%	?	2.2µM*
COc1ccc(Cl)cc1S(=O)(=O)N1CCN(C(=O)c2cc(-c3ccc(Br)cc3)n[nH]2)CC1	/	/	/	-19%	10µM*
C=CCNc1nc2c(c(=O)[nH]c(=O)n2C)n1CCOc1ccccc1	1%	9%	-17%	11%	89%
Nc1nonc1-c1nc2ccccc2n1CC(=O)N/N=C\c1ccc(-c2ccc(Cl)cc2)o1	-3%	1%	-19%	8%	10µM*
COc1ccc2c(c1)CC/C(=C\C=C\c1ccccc1OC)C2=O	25%	4%	11µM*	0%	0%
O=C(O)c1ccc(/C=C/c2ccc3cccc(O)c3n2)cc1	1%	7%	?	-7%	73%
COc1ccc(-c2noc(-c3ccoc3C)n2)cc1	8%	-7%	11µM*	-3%	-11%
COc1ccc(C(=O)C(CN2CCCC2)c2ccccc2)cc1 (centres undefined)	-2%	-17%	-96%	?	5.6µM*
Cc1ccc2nc(-c3ccc(-c4cccc(Cl)c4)cc3)c(NCc3ccccc3)n2c1	4%	4%	20%	3%	-12%
COC(=O)CCC(=O)N(CCN(Cc1ccccc1)C(=O)CCC(=O)OC)Cc1ccccc1	/	6%	-4%	-9%	20%
O=C(Oc1cccc2cccnc12)c1cccc([N+](=O)[O-])c1	-2%	0%	1%	?	?
N/C(=N\c1nc2ccccc2o1)NC(=O)c1ccccc1	1%	1%	11%	-1%	7%
COc1ccc(CNC(=O)CCNS(=O)(=O)c2ccc(NC(C)=O)cc2)cc1OC	-2%	0%	-12%	0%	7%
COc1ccc(NC(=O)CN(C)C(=O)CNC(=O)c2ccc3ccccc3c2)cc1	-4%	5%	63%	4%	17%
COc1ccc(-c2cc(C#N)nc(N3CCN(C)CC3)n2)cc1	/	7%	-8%	-4%	?
O=C(Nc1nc2c(s1)CN(Cc1ccccc1)CC2)C1CCCC1	-5%	1%	73%	-2%[7.66 µM]	-21%[7.66 µM]
COc1ccc(-c2nc3sc(CCNC(=O)c4cc(OC)c(OC)c(OC)c4)c(C)n3n2)cc1	/	1%	7.9µM*	-9%	2%
Nc1ccccc1SCc1csc(-c2ccc(Cl)cc2)n1	-41%	21%	34%	28%	10µM*
CCc1ncc(C(O)c2cccc3ccccc23)n1C (centres undefined)	-1%	13%	-23%	11%	0%
